Inconclusive results are not listed. Active and inactive are the calls of the source. The call rests on the fitted dose curve; in most records, active means well fitted inhibition curve with a large enough effect; inconclusive means small, poorly fitted or top-dose-only effect; inactive means flat fitted curve, though single readings scatter.
What follows are compounds tested against Tyrosyl-DNA phosphodiesterase 1 (Homo sapiens) (UniProt Q9NUW8) (assay: Confirmation Assay for Inhibitors of Tyrosyl-DNA Phosphodiesterase (TDP1) (AID 489007; further: nearly all actives have a fitted effect of over 40% in size)). Settings: recombinant human TDP1 enzymatic activity, dose-response.
Sequence of Tyrosyl-DNA phosphodiesterase 1 (Homo sapiens) (Q9NUW8 whole entry, looked up): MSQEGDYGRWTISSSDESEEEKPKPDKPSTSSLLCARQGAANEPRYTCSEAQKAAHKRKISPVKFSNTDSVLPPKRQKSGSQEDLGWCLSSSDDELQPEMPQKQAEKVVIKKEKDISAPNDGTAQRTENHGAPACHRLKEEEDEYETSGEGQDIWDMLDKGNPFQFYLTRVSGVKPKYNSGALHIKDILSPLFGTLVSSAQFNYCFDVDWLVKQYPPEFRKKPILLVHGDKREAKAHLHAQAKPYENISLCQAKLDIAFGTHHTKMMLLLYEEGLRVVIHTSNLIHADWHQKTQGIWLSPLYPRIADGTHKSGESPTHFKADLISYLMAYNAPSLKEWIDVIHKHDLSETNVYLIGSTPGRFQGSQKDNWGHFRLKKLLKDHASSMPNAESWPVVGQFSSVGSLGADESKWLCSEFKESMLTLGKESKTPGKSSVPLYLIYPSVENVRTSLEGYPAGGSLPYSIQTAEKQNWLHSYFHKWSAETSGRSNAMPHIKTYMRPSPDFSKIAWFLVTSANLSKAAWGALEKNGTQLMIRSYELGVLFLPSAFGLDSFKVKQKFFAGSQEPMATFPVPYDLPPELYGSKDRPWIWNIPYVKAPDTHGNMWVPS
Procedure, shortened: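 Recombinant human Tdp1 (1 nM final), expressed in E. coli, preincubated 15 min with compound. Then 15 nM 5'-biotin/3'-phosphotyrosine-FITC DNA substrate added for 5 min at room temperature. AlphaScreen beads (10 ug/ml) added for 10 min; cleavage gives signal loss.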
For Cc1ccc(CN2C(=O)N/C(=C/c3ccc(-c4ccc(C(=O)O)cc4)o3)C2=O)cc1, the Potency was 12.6 µM (active).
With O=C(O)C1Cc2ccccc2CN1C(=O)COc1ccc(Br)cc1 (centres undefined) the Potency was 15.8 µM (active).
With Cc1cccc(N2CCN(S(=O)(=O)c3ccc4[nH]c(=O)c(=O)[nH]c4c3)CC2C)c1 (centres undefined) the Potency was 39.8 µM (active).
Clc1ccc(N2N=C(c3cccs3)CC2c2ccco2)cc1 (centres undefined) was tested, and the Potency was 11.2 µM (active).
O=C(O)C1CC=CCC1C(=O)Nc1ccccc1 (centres undefined) was tested, and the Potency was 14.1 µM (active).
In the case of N#C/C(=C\c1ccc(OCc2ccc(F)cc2)cc1)C(=O)Nc1cccc(C(=O)O)c1, the Potency is reported as 14.1 µM (active).
With Cc1cc(C(=O)O)ccc1-c1ccc(/C=C2\NC(=O)N(Cc3ccc(F)cc3)C2=O)o1 the Potency was 4.47 µM (active).
For Cc1ccc(S(=O)(=O)N2CCCN(c3nc4cc(C)ccc4cc3C#N)CC2)cc1, the Potency was 39.8 µM (active).
For Nc1cc([N+](=O)[O-])ccc1N1C(=O)CCCC1=O, the Potency was 15.8 µM (active).
In the case of O=C(O)c1ccc(-c2ccc(/C=C3\NC(=O)N(Cc4ccc(Cl)cc4)C3=O)o2)cc1, the Potency is reported as 14.1 µM (active).
For Cc1cc(C=O)c(C)n1-c1ccc(Cl)c(C(=O)O)c1, the Potency was 1.12 µM (active).
With N#CC(C#N)=Cc1cccn1-c1ccc(C(=O)O)cc1 the Potency was 3.98 µM (active).
In the case of O=C(O)Cc1ccc(NC(=O)C2CC=CCC2C(=O)O)cc1 (centres undefined), the Potency is reported as 14.1 µM (active).
Cc1ccccc1NC(=O)CN1C(=O)S/C(=C\c2cccn2-c2cccc(C(=O)O)c2)C1=O was tested, and the Potency was 14.1 µM (active).
With Cc1nnc(NC(=O)CSc2ccc(-c3ccco3)nn2)s1 the Potency was 14.1 µM (active).
With COc1ccccc1C1CN(c2ccccc2)N=C1c1cccs1 (centres undefined) the Potency was 25.1 µM (active).
In the case of Cc1ccc(C)n1-c1ccc(C(=O)O)cc1, the Potency is reported as 0.794 µM (active).
In the case of COc1ccc(OCc2cc(C(=O)O)c(C)o2)cc1, the Potency is reported as 10 µM (active).
For Cc1c(-c2ccc(Cl)cc2)oc(=O)c2c(N)n(-c3ccccc3)nc12, the Potency was 25.1 µM (active).
In the case of O=C(O)c1cccc(-n2cccc2/C=C2\SC(=O)N(Cc3ccccc3F)C2=O)c1, the Potency is reported as 11.2 µM (active).
In the case of CC1=N/C(=C/c2ccco2)C(=O)O1, the Potency is reported as 3.55 µM (active).
In the case of Cc1ccc(NC(=O)c2noc3c2CCC3)cc1C, the Potency is reported as 12.6 µM (active).
For COC(=O)c1cc(NC(=O)c2ccc3c(c2)NC(=O)c2ccccc2S3)cc(C(=O)OC)c1, the Potency was 25.1 µM (active).
In the case of O=C(COC(=O)c1cc2c(s1)CCC2)Nc1ccc(F)cc1, the Potency is reported as 12.6 µM (active).

From PubChem BioAssay (NCATS)
Potency means the concentration at half of the fitted maximal effect.
